This is an account of results in PubChem BioAssay (NCI).

Compounds without any hit were thinned out: in the full panel of roughly 79,000, 15% have a hit. Activity calls are given as the source filed them. Cut-off read from the data, not from the text of the source: active = growth inhibition above about 70%; inactive = the rest.

A short description of the first experiment: NCI Yeast Anticancer Drug Screen. Data for the cln2 rad14 strain (AID 165).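 Note: 0% = growth equal to vehicle treated cultures.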 The settings on record: S. cerevisiae cln2 rad14 strain, at 50.0 µM, stronger effect = higher value. The essentials: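 Relative to vehicle controls, growth inhibition of compound-treated cln2 rad14 yeast was recorded.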
For `O=[N+]([O-])c1ccc(-c2nnc(C34CC5CC(CC(C5)C3)C4)o2)cc1`, the growth inhibition was -5.9% (inactive).
Still for that read-out and setting: for `Clc1cccc(Cl)c1C1SCc2nc3ncccc3n21` (stereo not given) the value was 16.9% (inactive); for `COc1c2ccoc2c(OC)c2oc(=O)ccc12`, 17.2% (inactive).
Turning to `N#Cc1cccc(O)c1`, the growth inhibition was 20.1% (inactive).
The same measure, in the same setting: then `CCOC(=O)c1c(SC(=O)c2ccc(C(C)(C)C)cc2)n(-c2ccccc2)c(=S)n(-c2ccccc2)c1=O`, with 6.45% (inactive); and `CCOC(=O)/C=C/c1ccc(OCC)cc1`, with -17.2% (inactive).
Same read-out and setting: for `O=C(c1ccc(F)cc1)c1ccc2ccccc2c1C(=O)O` the value was 14.3% (inactive); for `CC(=O)O[C@H]1CC[C@@]2(C)[C@@H](CC[C@@H]3[C@@H]2CC[C@]2(C)[C@@H](C(=O)CCC(F)(F)F)CC[C@@H]32)C1`, 23.3% (inactive); for `Nc1cc(=O)[nH]c(NCCCC(N)C(=O)O)n1` (stereo not given), -15.7% (inactive).
Take `O=[N+]([O-])c1cc(Br)c2ccccc2c1`: the growth inhibition was 2% (inactive).
Still for that read-out and setting: then `Cc1ccc(-n2cnc3c(Cl)ncnc32)cc1[N+](=O)[O-]`, with -45% (inactive); and `C/C(=N\NC(=S)NC(C)C)c1nc2ncccc2[nH]1`, with -28.8% (inactive); and `Cc1ccc(COC(=O)Nc2ccc(C)c(NC(=O)OCc3ccc(C)cc3)c2)cc1`, with -2.9% (inactive).
As for `NCCSS(=O)(=O)CCN`, the growth inhibition was -18.4% (inactive).
Consider `CN(/N=C/c1ccccc1)c1nnnn1-c1ccccc1`, for which the growth inhibition is 33% (inactive).
The same measure, in the same setting: for `CCOC(CCCl)c1ccc(C)cc1` (stereo not given) the value was 20.1% (inactive).
As for `CCOc1cc(N)nc(N)n1`, the growth inhibition was 5.9% (inactive).
As to `O=C1CSC(c2ccc(Br)cc2)N1c1nncs1` (stereo not given), the growth inhibition was -9.95% (inactive).
The same measure, in the same setting: then `O/N=C1\CCCCC1C(NO)c1ccccc1` (stereo not given), with -16.4% (inactive); and `CN(/N=C/c1cccs1)c1ccc([N+](=O)[O-])cc1[N+](=O)[O-]`, with -9.35% (inactive).
Turning to `CN(C)CC1OCCc2ccccc21` (stereo not given), the growth inhibition was 0.6% (inactive).
The same measure, in the same setting: for `C/C(=N\N=Nc1ccc(N(C)C)cc1)c1ccccc1` the value was 15.9% (inactive).
For the compound `NC(=S)NNC(=S)NC(=O)c1ccco1`, the growth inhibition was 14.3% (inactive).
Still for that read-out and setting: for `O=C1CCN2CCC(=O)c3c2c(cc2ccccc32)N1` the value was 10.3% (inactive); for `CC1(C)C(=O)N2c3ccccc3C3(CC(N4C(=O)c5ccccc5C4=O)C(=O)O3)C2N1C(=O)OCc1ccccc1` (stereo not given), 15.2% (inactive).
For `O=C(Nc1ccc([N+](=O)[O-])cc1)Nc1nccnn1`, the growth inhibition is -39.9% (inactive).
In the case of `CN(NC(=O)CCCl)C1=NCCN1`, the growth inhibition is -11% (inactive).
On the same count and under the same terms, for `Cc1cc(N=Nc2ccc(N=Nc3ccc(S(=O)(=O)O)cc3)cc2)cc(C(=O)O)c1O` the value was -8% (inactive); for `O=[N+]([O-])c1cc(Cl)c(Cl)c(Cl)c1Cl`, 14.8% (inactive).
Take `O=C1C(c2ccccc2)C(c2ccccc2)C(c2ccccc2)C1c1ccccc1` (stereo not given): the growth inhibition is 5.65% (inactive).
On the same count and under the same terms, for `O=[N+]([O-])c1ccc(-c2ccccc2CO)cc1` the value was -33.5% (inactive); for `CCCC(O)C(=O)C(CCC)N(CC)CC` (stereo not given), 18.7% (inactive); for `O=C(NCCNc1ccccc1)C12CC3CC(CC(C3)C1)C2`, -2.4% (inactive).
For the compound `Clc1ccc([I+]c2ccc(Cl)cc2)cc1`, the growth inhibition was 97.4% (active).
Same read-out and setting: then `[N-]=[N+]=NS(=O)(=O)CCc1ccc(Cl)cc1`, with -55% (inactive); and `CCCCC(CC)C(C(C)=O)N(C)C` (stereo not given), with 8.65% (inactive).
With `CCC1(C)CC(C)(C)c2ccc(C)cc21` (stereo not given), the growth inhibition was -9.2% (inactive).
On the same count and under the same terms, for `Brc1cccc2c(SCCCCCCSc3c4ccccc4nc4c(Br)cccc34)c3ccccc3nc12` the value was -52.5% (inactive).
For the compound `O=C(O)c1[nH]ncc1[N+](=O)[O-]`, the growth inhibition is 11.3% (inactive).
On the same count and under the same terms, then `O=C(O)CCBr`, with 0% (inactive).

Another experiment in a line: NCI Yeast Anticancer Drug Screen. Data for the bub3 strain (AID 167). The conditions noted are these: S. cerevisiae bub3 mutant strain, at 50.0 µM, stronger effect = higher value. The essentials:
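Inhibition values come from growth of compound-treated mutant yeast normalised to vehicle-treated controls.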
For the compound `O=[N+]([O-])c1ccc(-c2nnc(C34CC5CC(CC(C5)C3)C4)o2)cc1`, the growth inhibition was -11.2% (inactive).
With `Clc1cccc(Cl)c1C1SCc2nc3ncccc3n21` (stereo not given), the growth inhibition is 10.6% (inactive).
On to `COc1c2ccoc2c(OC)c2oc(=O)ccc12`, for which the growth inhibition was -4% (inactive).
Same read-out and setting: then `N#Cc1cccc(O)c1`, with 13.7% (inactive).
In the case of `CCOC(=O)c1c(SC(=O)c2ccc(C(C)(C)C)cc2)n(-c2ccccc2)c(=S)n(-c2ccccc2)c1=O`, the growth inhibition is 40% (inactive).
With `CCOC(=O)/C=C/c1ccc(OCC)cc1`, the growth inhibition is -1.35% (inactive).
On the same count and under the same terms, for `O=C(c1ccc(F)cc1)c1ccc2ccccc2c1C(=O)O` the value was 38.2% (inactive); for `CC(=O)O[C@H]1CC[C@@]2(C)[C@@H](CC[C@@H]3[C@@H]2CC[C@]2(C)[C@@H](C(=O)CCC(F)(F)F)CC[C@@H]32)C1`, 0.15% (inactive); for `Nc1cc(=O)[nH]c(NCCCC(N)C(=O)O)n1` (stereo not given), 0.85% (inactive).
Consider `O=[N+]([O-])c1cc(Br)c2ccccc2c1`, for which the growth inhibition is 18.2% (inactive).
Consider `Cc1ccc(-n2cnc3c(Cl)ncnc32)cc1[N+](=O)[O-]`, for which the growth inhibition was 1.65% (inactive).
The same measure, in the same setting: then `C/C(=N\NC(=S)NC(C)C)c1nc2ncccc2[nH]1`, with 17.5% (inactive); and `Cc1ccc(COC(=O)Nc2ccc(C)c(NC(=O)OCc3ccc(C)cc3)c2)cc1`, with -3.8% (inactive).
Same read-out and setting: for `NCCSS(=O)(=O)CCN` the value was 1.95% (inactive); for `CN(/N=C/c1ccccc1)c1nnnn1-c1ccccc1`, 0.6% (inactive).
On the same count and under the same terms, for `CCOC(CCCl)c1ccc(C)cc1` (stereo not given) the value was -33.6% (inactive); for `CCOc1cc(N)nc(N)n1`, 5.65% (inactive).
Turning to `O=C1CSC(c2ccc(Br)cc2)N1c1nncs1` (stereo not given), the growth inhibition is 6.6% (inactive).
Same read-out and setting: for `O/N=C1\CCCCC1C(NO)c1ccccc1` (stereo not given) the value was -12.2% (inactive); for `CN(/N=C/c1cccs1)c1ccc([N+](=O)[O-])cc1[N+](=O)[O-]`, -12.8% (inactive); for `CN(C)CC1OCCc2ccccc21` (stereo not given), 6.05% (inactive).
The same measure, in the same setting: then `C/C(=N\N=Nc1ccc(N(C)C)cc1)c1ccccc1`, with 29.2% (inactive); and `NC(=S)NNC(=S)NC(=O)c1ccco1`, with 22.1% (inactive).
On to `O=C1CCN2CCC(=O)c3c2c(cc2ccccc32)N1`, for which the growth inhibition was -12.7% (inactive).
The same measure, in the same setting: then `CC1(C)C(=O)N2c3ccccc3C3(CC(N4C(=O)c5ccccc5C4=O)C(=O)O3)C2N1C(=O)OCc1ccccc1` (stereo not given), with 14.1% (inactive); and `O=C(Nc1ccc([N+](=O)[O-])cc1)Nc1nccnn1`, with 8.4% (inactive); and `CN(NC(=O)CCCl)C1=NCCN1`, with 8.1% (inactive).
On the same count and under the same terms, then `Cc1cc(N=Nc2ccc(N=Nc3ccc(S(=O)(=O)O)cc3)cc2)cc(C(=O)O)c1O`, with -19.7% (inactive); and `O=[N+]([O-])c1cc(Cl)c(Cl)c(Cl)c1Cl`, with 7.3% (inactive); and `O=C1C(c2ccccc2)C(c2ccccc2)C(c2ccccc2)C1c1ccccc1` (stereo not given), with -4.3% (inactive).
On the same count and under the same terms, for `O=[N+]([O-])c1ccc(-c2ccccc2CO)cc1` the value was -6.95% (inactive); for `CCCC(O)C(=O)C(CCC)N(CC)CC` (stereo not given), 11.1% (inactive).
As for `O=C(NCCNc1ccccc1)C12CC3CC(CC(C3)C1)C2`, the growth inhibition is 19.1% (inactive).
Same read-out and setting: for `Clc1ccc([I+]c2ccc(Cl)cc2)cc1` the value was 97% (active); for `[N-]=[N+]=NS(=O)(=O)CCc1ccc(Cl)cc1`, -17.9% (inactive).
Same read-out and setting: then `CCCCC(CC)C(C(C)=O)N(C)C` (stereo not given), with 4.45% (inactive); and `CCC1(C)CC(C)(C)c2ccc(C)cc21` (stereo not given), with -2.9% (inactive); and `Brc1cccc2c(SCCCCCCSc3c4ccccc4nc4c(Br)cccc34)c3ccccc3nc12`, with -21% (inactive).
Consider `O=C(O)c1[nH]ncc1[N+](=O)[O-]`, for which the growth inhibition was 11% (inactive).
On the same count and under the same terms, then `O=C(O)CCBr`, with 6.5% (inactive).
